Our source for the Potency values is PubChem BioAssay AID1745850 (National Center for Advancing Translational Sciences (NCATS), 2022).

SMILES strings stand for the structures. About 260 (12%) of roughly 2,100 compounds were called active. About 58% were inconclusive and are not listed. The call rests on the fitted dose curve; in most records, active means well fitted cell-killing curve with a large enough effect; inconclusive means small, poorly fitted or top-dose-only effect, or effect the other way; inactive means flat fitted curve, though single readings scatter. The list shows a part of the results. Where a call stands in place of a potency, no number is given.
Potency means the concentration at half of the fitted maximal effect.

This assay can be described thus: Viability Counterscreen for Confirmatory qHTS for Inhibitors of ATXN expression. Further: nearly all actives have a fitted effect of over 50% in size. To be noted: HEK-293 ATXN2-luc cells viability, CellTiter-Fluor, 24 h. The essentials: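 Luminescence read-out (SteadyGlo, 5 min) followed a 30 min Gly-Phe-AFC (25 uM final) viability fluorescence read. ATXN2-luciferase reporter cells were exposed 24 h to a dilution series. Medium-only wells served as the 100% inhibition reference.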
`O=C(Nc1ccc(Cl)c(Cl)c1)Nc1nnc(CSc2ccccc2)s1`: the Potency is 2.51 µM (active).
Next, `CC1(C)CC(N2CCN(Cc3ccccc3)CC2)=CC(=[N+]2CCCCC2)C1`: “inactive”.
With `Cc1nc(SC2CC(=O)N(c3ccccc3)C2=O)n[nH]1` (centres undefined), the Potency result is “inactive”.
Next, `CC1CCN(Cc2c(C(=O)N/N=C/c3cc(Br)ccc3O)nnn2-c2nonc2N)CC1`: “inactive”; `Cc1csc2c(N3CCN(C(=O)Nc4ccc(Cl)c(Cl)c4)CC3)ncnc12`: “inactive”.
`CCN1C(=O)/C(=C/c2nc3ccccc3c(=O)n2-c2ccccc2)c2ccccc21`: the Potency is 25.1 µM (active).
Under `O=c1cc(C(F)(F)F)[nH]c2ccc(C(F)(F)F)cc12` stands “inactive”.
Next, `O=C(C1CCC(CNS(=O)(=O)c2cccs2)CC1)N1CCN(c2ccc(F)cc2)CC1` (centres undefined): “inactive”.
Under `COc1ccc(C(=O)NC(=C(Cl)Cl)S(=O)(=O)c2ccc(C)cc2)cc1` stands “inactive”; under `COc1cnc(-c2ccccn2)nc1NC(C)C`, 10 µM (active); under `Cc1ccc(OCCNC(=O)c2cncc(Br)c2)cc1C`, “inactive”.
As for `O=C(NC(Nc1ncc(S(=O)(=O)c2ccc([N+](=O)[O-])cc2)s1)(C(F)(F)F)C(F)(F)F)c1ccc(Cl)cc1`, the Potency is 10 µM (active).
Under `CCOC(=O)c1c(C)sc2c1N(C(=O)CN(CC)CC)c1cc(Cl)ccc1S2` stands 22.4 µM (active); under `COc1ccc(C(NC(C)=O)c2cc(Cl)c3cccnc3c2O)cc1` (centres undefined), 8.91 µM (active).
Under `COc1ccc(-c2cc(NC=O)c3ncc(-c4cccc(C(=O)NCCN(C)C)c4)n3c2)cc1` stands “inactive”; under `O=C(NN=C1CCCC1)c1cc(-c2ccc(F)cc2)nc2ccccc12`, “inactive”.
Under `Cc1ccccc1C(=O)/C(C#N)=N/Nc1c(C)n(C)n(-c2ccccc2)c1=O` stands 10 µM (active).
For `CCCc1nc(NC2CCCCC2)c(C#N)c2c1COC(C)(C)C2`, the Potency result was “inactive”.
Take `COc1cc(Br)cc(/C=N/NC(=O)Cc2ccccc2)c1O`: the Potency result was “inactive”.
Regarding `O=C(N/N=C\c1c(O)ccc2ccccc12)c1ccc(Cn2cccn2)o1`, the Potency entry is “inactive”.
Under `Cc1noc(C)c1CSCC(=O)Nc1nc(-c2ccc(F)c(F)c2)cs1` stands 28.2 µM (active); under `O=C(CCc1ccccc1)NNC(=O)c1cc(Cl)ccc1O`, “inactive”; under `CCCCOc1ccc(NC2=NC3(CCCC3)N=C(N)N2)cc1`, “inactive”.
Under `CC(C)C(=O)NC(c1ccccc1)c1cc([N+](=O)[O-])c2cccnc2c1O` (centres undefined) stands 22.4 µM (active); under `O=C(Nc1c(Cl)cccc1Cl)Oc1cccc2cccnc12`, “inactive”.
`O=C(CP(=O)(c1ccccc1)c1ccccc1)N/N=C/c1cc(Br)cc(Br)c1O`: the Potency result is “inactive”.
Under `Cc1cc(Oc2ccc(Cl)cc2)nc(-c2ccccn2)n1` stands “inactive”; under `COc1cc(C#Cc2c(-c3cncn3C)n(C)c3ccc(-c4ccc(CN5CCOCC5)cc4)cc23)cc(OC)c1`, “inactive”.
Under `Cc1cc(C)n(CCC(=O)N/N=C/c2ccc(O)cc2O)n1` stands “inactive”.
Next, `C/C(=N\NC(=O)C(C)n1nc(C)c([N+](=O)[O-])c1C)c1ccccc1O` (centres undefined): “inactive”; `O=C(NC1=CC(=O)c2ccccc2C1=O)c1ccccc1`: 14.1 µM (active); `CCc1ccc(C(=O)NNC(=O)C2CCN(c3ncnc4sc(C)c(C)c34)CC2)cc1`: “inactive”.
In the case of `Nc1cc2c3c(cccc3c1)C(=O)N(CCN1CCCC1)C2=O`, the Potency is 22.4 µM (active).
Next, `COc1ccc2c(c1)CC(N1CCN(C)CC1)c1cc(OC)ccc1S2` (centres undefined): 28.2 µM (active); `CCn1c2ccccc2c2cc(NC(=O)COC(=O)c3cccc(S(=O)(=O)NC)c3)ccc21`: “inactive”.
Next, `C/C(=N\NC(=O)C12CCC(C)(C(=O)O1)C2(C)C)c1ccccc1O` (centres undefined): “inactive”.
Next, `Cc1ccc(-c2csc(N3CCN(c4cc5c(cc4Cl)nc(-c4ccncc4)n5CCOCCO)CC3)n2)cc1`: “inactive”; `CC(=O)c1cccc(-c2csc3ncnc(Sc4nnnn4C)c23)c1`: 11.2 µM (active).
With `CN(CC(=O)Nc1cccc(F)c1)CC(=O)Nc1cccc2ccccc12`, the Potency entry was “inactive”.
For the compound `NC(N)=N/N=C/c1ccc2cccc(OCc3ccccc3)c2n1`, the Potency is 15.8 µM (active).
Next, `Cc1ccc(NC(=O)C2CCN(S(=O)(=O)c3ccc(N4CCCC4=O)cc3)CC2)cc1Cl`: “inactive”; `CN(C)CCCN(C(=O)c1ccc(S(=O)(=O)N(C)Cc2ccccc2)cc1)c1nc2cc3c(cc2s1)OCO3`: 25.1 µM (active); `S=C(Nc1ccccc1)Nc1ccc(OCc2ccc(Cl)cc2Cl)cc1`: “inactive”.
Under `Cc1ccc(/C=C2\SC(=S)N(CCCC(=O)Nc3cc(C)on3)C2=O)cc1` stands “inactive”; under `CC(=O)Nc1ccc(CNc2nc(NC(C)C)nc3cc(-c4ccccc4)sc23)cc1`, 25.1 µM (active); under `COc1ccc(O)c(/C=N/NC(=O)CSc2nnc(C)n2-c2ccccc2)c1`, “inactive”.
Next, `N#Cc1ccc(-c2nc3cc(Cl)ccc3c(=O)n2O)cc1`: “inactive”; `OC(c1cc(-c2cccc(Cl)c2)nc2ccccc12)C1CCCCN1` (centres undefined): 28.2 µM (active).
`FC(F)(F)c1cc(-c2ccccn2)nc2cc(-c3ccccc3)nn12`: the Potency entry was “inactive”.
Next, `c1ccc(CN=C(NCc2ccccc2)NCc2ccccc2)cc1`: 31.6 µM (active); `Cc1ccc(CN2CCC(c3nc4ccc(Cl)cc4[nH]3)CC2)cc1`: “inactive”.
Turning to `Cn1c(SCC(=O)N/N=C/c2ccc([N+](=O)[O-])s2)nnc1-c1ccccc1`, the Potency was 22.4 µM (active).
Under `NS(=O)(=O)c1ccc(CCNC(=O)COC(=O)/C=C/c2cc(Br)ccc2F)cc1` stands “inactive”; under `Cn1c(SCC(=O)Nc2cc(Cl)cc(Cl)c2)nnc1-c1ccc2nonc2c1`, “inactive”.
Under `COc1ccc(CCNC(=O)c2cc3c(F)cccc3s2)cc1OC` stands “inactive”.
Next, `O=C(Nc1ccc[n+](CC(=O)c2cccc3ccccc23)c1)c1ccccc1`: 3.16 µM (active).
`CCN(CC)CCNc1ccc(CO)c2sc3ccccc3c(=O)c12`: the Potency was 20 µM (active).
Next, `COc1cccc(/C=N/Nc2nc3ccccc3n3cnnc23)c1O`: “inactive”; `CCCCSc1nc(C)cc(SCC(=O)N/N=C/c2cccc(OC)c2O)n1`: “inactive”.
Turning to `Cc1ccc(S(=O)(=O)Nc2cc(Cl)c(O)c3ncccc23)cc1`, the Potency is 10 µM (active).
Next, `Cc1ccc(NC(=O)CCC(=O)c2cc(C)sc2C)nc1`: “inactive”.
Take `Cc1ccc(NC(=O)c2ccc(-c3nn(C)c(=O)c4ccccc34)cc2)cc1`: the Potency result is “inactive”.
Regarding `Nc1ccn(C2OC(COP(=O)(O)O)C(O)C2O)c(=O)n1` (centres undefined), the Potency result is “inactive”.
Next, `COc1cc(NC(=O)c2cc(-c3ccccc3)nc3c2cnn3C(C)C)cc(OC)c1OC`: “inactive”.
